Measured values published in PubChem BioAssay (NCATS).
Results filed as inconclusive are left out. Where a call stands in place of a potency, no number is given. Unmarked numbers belong to inactive results. Activity calls are given as the source filed them. The call rests on the fitted dose curve; in most records, active means well fitted inhibition curve with a large enough effect; inconclusive means small, poorly fitted or top-dose-only effect; inactive means no such curve, though single readings can be large or run the other way. Where a SMILES comes first, the peptide text is derived from it. [ ]: non-standard residue; d: D form. 2Abz = Nc1ccccc1C(=O)O

Assays:
[1] = system: Zika virus NS2B-NS3 protease (unlinked complex); assay: Primary screen GU Rhodamine qHTS for Zika virus inhibitors: Unlinked NS2B-NS3 protease assay (AID 1347159); conditions: Recombinant ZIKV NS2B-NS3 protease, Rhodamine110 substrate fluorescence; series mostly up to 107 µM; further: nearly all actives have a fitted effect of over 60% in size
Summary of the method: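 A qHTS format was used, with compound concentrations ranging up to 114 microM. Each compound was preincubated with 25 nM NS2B-NS3 protease, and the substrate was then added at 1.5 microM. Curves were fitted with a 4-parameter Hill model.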

[2] = system: Zika virus NS2B-NS3 protease (linked construct); assay: Primary screen NINDS Rhodamine qHTS for Zika virus inhibitors (AID 1347160); conditions: purified NS2B-NS3 protease, Rhodamine110 substrate fluorescence; series mostly up to 57.1 µM; further: nearly all actives have a fitted effect of over 55% in size
Summary of the method: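 Kinetic fluorescence (Ex 480 nm, Em 540 nm) over 15 min with 1.5 microM Rhodamine110 peptide and 25 nM linked protease.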
Potency means the concentration at half of the fitted maximal effect.

CC1OC(OC2C(C)OC(OC3C(OC(=O)/C=C/c4ccc(O)cc4)C(CO)OC(OC4(COC(=O)/C=C/c5ccc(O)cc5)OC(CO)C(O)C4O)C3OC3OCC(O)(CO)C3O)C(O)C2O)C(O)C(O)C1O (configuration not stated)
Potency [1]: inactive

CC(=O)O[C@@H]1C[C@@]23C[C@@]24CC[C@H](OC2OC[C@@H](O)[C@H](O)[C@H]2O)C(C)(C)[C@@H]4CC[C@H]3[C@]2(C)CC3OC4(C[C@@H](C)C3[C@@]12C)OCC1(C)OC14 (some centres not stated)
Potency [1]: inactive | Potency [2]: inactive

O=C(c1ccc(NS(=O)(=O)c2cccc3cccnc23)cc1)N1CCN(CC2CC2)CC1
Potency [1]: inactive

C[C@@H](O)[C@H](N)C(=O)N1CCC[C@H]1C(=O)N1CCC[C@H]1C(=O)N[C@H](C(N)=O)[C@@H](C)O (H-TPPT-NH2)
activity change, negative = inhibition [1]: -7.3% [at 19.1 µM] | activity change, negative = inhibition [2]: 20.4% [at 10.7 µM]

C=C[C@H]1[C@H](O[C@@H]2O[C@H](CO)[C@@H](O)[C@H](O)[C@H]2O)OC=C2C(=O)OCC[C@]21O
Potency [1]: 35.5 µM (active)

C[C@]12CCC(=O)C=C1[C@@H](O)C[C@@H]1[C@@H]2[C@@H](O)C[C@@]2(C)[C@H]1CC[C@]2(O)C(=O)CO
Potency [1]: inactive | Potency [2]: inactive

C=CC(C)(O)CC/C=C(/C)C(=O)OC1C(OC2OCC(OC3OC(CO)C(O)C(O)C3O)C(OC3OCC(O)C(OC4OC(C)C(O)C(O)C4O)C3O)C2O)COC(OC(=O)C23CCC(C)(C)CC2C2=CCC4C5(C)CCC(OC6OC(CO)C(OC7OC(CO)C(O)C(OC8OCC(O)C(O)C8O)C7O)C(O)C6O)C(C)(C)C5CCC4(C)C2(C)CC3O)C1O (configuration not stated)
activity change, negative = inhibition [1]: 23.5% [at 19.1 µM]

CN1C(=O)c2ccccc2-n2c(nc3ccccc3c2=O)/C1=C/c1ccccc1
Potency [1]: inactive | Potency [2]: inactive

C[C@@H]1O[C@@H](O[C@H]2[C@H](O)[C@@H](O)[C@H](OC[C@H]3O[C@@H](OC(=O)[C@]45CCC(C)(C)C[C@H]4C4=CCC6[C@@]7(C)C[C@H](O)[C@H](O[C@@H]8O[C@H](CO)[C@@H](O)[C@H](O)[C@H]8O)[C@@](C)(C(=O)O)C7CC[C@@]6(C)[C@]4(C)CC5)[C@H](O[C@@H]4O[C@H](CO)[C@@H](O)[C@H](O)[C@H]4O)[C@@H](O)[C@@H]3O)O[C@@H]2CO)[C@H](O)[C@H](O)[C@H]1O (some centres not stated)
activity change, negative = inhibition [1]: -27.3% [at 19.1 µM] | activity change, negative = inhibition [2]: -5.11% [at 10.7 µM]

C[C@@H]1CC[C@]2(C(=O)O)CC[C@]3(C)C(=CCC4[C@]5(C)C(CC[C@]43C)C(C)(C)[C@@H](O)[C@H](O)[C@@H]5O)C2[C@]1(C)O (some centres not stated)
Potency [1]: inactive

CC(=O)O[C@H](C[C@@H](C)[C@H]1C(=O)[C@H](O)[C@@]2(C)[C@@H]3CCC4C(C)(C)[C@@H](O[C@@H]5OC[C@H](O)[C@H](O)[C@H]5O)CC[C@@]45C[C@@]35CC[C@]12C)[C@@H]1OC1(C)C (some centres not stated)
Potency [1]: inactive | Potency [2]: inactive

CC(C)=CCCC1(C)Oc2cc3c(c4c2C2C(O4)C(C)(O)CCC21)CN(C(CCC(=O)O)C(=O)O)C3=O (configuration not stated)
Potency [1]: inactive

CC1OC(OC2C(O)C(C(=O)O)OC(OC3CCC4(C)C(CCC5(C)C4C=CC4=C6CC(C)(C)CC(O)C6(C)CCC45C)C3(C)C)C2OC2OCC(O)C(O)C2O)C(O)C(O)C1O (configuration not stated)
Potency [1]: 3.55 µM (active)

COc1cc(/C=C/C(=O)OC(C)(C)C(OC2OC(CO)C(O)C(O)C2O)C(=O)OCc2ccc(OC3OC(CO)C(O)C(O)C3O)cc2)ccc1O (configuration not stated)
Potency [1]: inactive | Potency [2]: inactive

CC[C@H]1OC(=O)C[C@@H](O)[C@H](C)[C@@H](O[C@@H]2O[C@H](C)[C@@H](O)[C@H](N(C)C)[C@H]2O)[C@@H](CCN2C[C@H](C)C[C@H](C)C2)C[C@@H](C)C(=O)/C=C/C(C)=C/[C@@H]1CO[C@@H]1O[C@H](C)[C@@H](O)[C@@H](OC)[C@H]1OC
Potency [1]: inactive | Potency [2]: inactive

C=CC1(C)CC2=CCC3C(C)(C(=O)O)CCCC3(C)C2CC1OC(C)=O (configuration not stated)
Potency [1]: inactive | Potency [2]: inactive

CC1CCC2C(C)(C)CC(C)(CO)C2(O)C1C(=O)O (configuration not stated)
Potency [1]: inactive | Potency [2]: inactive

OCC1OC(Oc2cc(O)c3c(c2)OC(c2ccc(O)cc2)C(O)C3)C(O)C1O (configuration not stated)
Potency [1]: inactive | Potency [2]: inactive

CCNC(=O)[C@H]1O[C@H](n2cnc3c(NCC(c4ccccc4)c4ccccc4)nc(C(=O)NCCNC(=O)NC4CCN(c5ccccn5)CC4)nc32)[C@H](O)[C@@H]1O
Potency [1]: inactive | Potency [2]: inactive

CCOC(=O)Nc1nc2ccccc2[nH]1
Potency [1]: inactive | Potency [2]: inactive

NC(Cc1c[nH]c2ccccc12)C(=O)NC(CCC(=O)O)C(=O)O (configuration not stated)
Potency [1]: inactive | Potency [2]: inactive

CC1NC(=O)C(Cc2c[nH]c3ccccc23)NC1=O (configuration not stated)
Potency [1]: inactive | Potency [2]: inactive

NC(=O)[C@H]1CCCCc2c1[nH]c1ccc(Cl)cc21
Potency [1]: inactive | Potency [2]: inactive

COc1cc2c(cc1O)C1(Cc3ccc4c(c3C1=O)OCO4)N(C)CC2 (configuration not stated)
Potency [1]: inactive | Potency [2]: inactive

Cc1nnc(C(C)C)n1C1CC2CCC(C1)N2CC[C@H](NC(=O)C1CCC(F)(F)CC1)c1ccccc1 (some centres not stated)
Potency [1]: inactive | Potency [2]: inactive

C/C1=C\C[C@H](O[C@@H]2O[C@H](CO)[C@@H](O)[C@H](O)[C@H]2O)/C(C)=C/[C@H]2OC(=O)[C@H](C)[C@@H]2CC1
Potency [1]: inactive | Potency [2]: inactive

O=C(O[C@H]1[C@@H]2C=CO[C@@H](O[C@@H]3O[C@H](CO)[C@@H](O)[C@H](O)[C@H]3O)[C@@H]2[C@@]2(CO)O[C@@H]12)c1ccc(O)c(O)c1
Potency [1]: inactive | Potency [2]: inactive

COc1cc([C@H]2OC[C@@H]3[C@@H](c4ccc(O[C@@H]5O[C@H](CO)[C@@H](O)[C@H](O)[C@H]5O)c(OC)c4)OC[C@]23O)ccc1O
Potency [1]: inactive | Potency [2]: inactive

Nc1ccn([C@@H]2C(F)=C(CO)[C@@H](O)[C@H]2O)c(=O)n1
Potency [1]: inactive | Potency [2]: inactive

CNc1nc(Nc2cnn([C@H]3CCN(C4COC4)C[C@@H]3F)c2Cl)ncc1C(F)(F)F
Potency [1]: inactive | Potency [2]: inactive

C(#Cc1cccc(CN2CCOCC2)c1)CCN1CCCCC1
Potency [1]: inactive | Potency [2]: inactive

CCN[C@@H]1C[C@H](N)[C@@H](O[C@H]2OC(CN)=CC[C@H]2N)[C@H](O)[C@H]1O[C@H]1OC[C@](C)(O)[C@H](NC)[C@H]1O
Potency [1]: inactive | Potency [2]: inactive

N#CCc1ccc(O)cc1O[C@@H]1O[C@H](CO)[C@@H](O)[C@H](O)[C@H]1O
Potency [1]: inactive | Potency [2]: inactive

CO[C@@H](Cc1ccc(OCCc2nc(-c3ccccc3)oc2C)c2ccsc12)C(=O)O
Potency [1]: 17.8 µM (active) | Potency [2]: 12.6 µM (active)

COc1cc(C2c3cc(O)c(OC)cc3CC(CO)C2CO)ccc1O (configuration not stated)
Potency [1]: inactive | Potency [2]: inactive

COC1=CC(=O)C[C@@H](C)[C@]12Oc1cc(OC)cc(OC)c1C2=O
Potency [1]: inactive | Potency [2]: inactive

COc1c(OC2OC(CO)C(O)C(O)C2O)ccc(O)c1C(=O)OCc1ccccc1O[C@@H]1O[C@H](CO)[C@@H](O)[C@H](O)[C@H]1O (some centres not stated)
Potency [1]: inactive | Potency [2]: inactive

CCS(=O)(=O)N1CCC([C@@H](C)n2c(C)c(C(=O)NCc3c(OC)cc(C)[nH]c3=O)c3ccccc32)CC1
Potency [1]: inactive | Potency [2]: inactive

C=CC(C)(C)C1(CC2NC(=O)C3CCCN3C2=O)C(=O)Nc2cc3c(cc21)C=CC(C)(C)O3 (configuration not stated)
Potency [1]: inactive | Potency [2]: inactive

C=C(C)[C@@H]1CC[C@](C)(O)[C@@H](OC(=O)c2ccccc2)C1
Potency [1]: inactive | Potency [2]: inactive

CC(=O)OC[C@@]12[C@H](O)C[C@]3(C)C(=CCC4[C@@]5(C)CC[C@H](O[C@@H]6O[C@H](C(=O)O)[C@@H](O[C@@H]7O[C@H](CO)[C@@H](O)[C@H](O)[C@H]7O)[C@H](O)[C@H]6O[C@@H]6O[C@H](CO)[C@@H](O)[C@H](O)[C@H]6O)[C@](C)(CO)C5CC[C@]43C)[C@@H]1CC(C)(C)[C@@H](OC(C)=O)[C@@H]2O (some centres not stated)
Potency [1]: inactive | Potency [2]: inactive

NC(=O)c1cccc(-c2cc(O)cc(OC(=O)NC3CCCCC3)c2)c1
Potency [1]: inactive | Potency [2]: inactive

O=C(/C=C/c1ccc(O)cc1)OCC1=CC2OC(=O)C3=CO[C@@H](O[C@@H]4O[C@H](CO)[C@@H](O)[C@H](O)[C@H]4O)[C@H]1[C@@H]32 (some centres not stated)
Potency [1]: inactive | Potency [2]: inactive

CC1=C2[C@@H]([C@H](C)CC[C@H]2/C=C(\C)C(=O)O)[C@H](O)C1
Potency [1]: inactive | Potency [2]: inactive

O=C(O)[C@H]1CCCC[C@H]1C(=O)N1CCc2ccccc2[C@H]1CN1C(=O)c2ccccc2C1=O
Potency [1]: inactive | Potency [2]: inactive

C[C@@H]1C[C@H](O)/C=C/[C@H](O)[C@@H](O)CC(=O)O1
Potency [1]: inactive | Potency [2]: inactive

O=c1ccn(C2OC(CO)C(O)C2O)c(=O)[nH]1 (configuration not stated)
Potency [1]: inactive | Potency [2]: inactive

COc1ccc2c(c1)OC[C@]1(O)c3cc4c(cc3O[C@H]21)OCO4
Potency [1]: inactive | Potency [2]: inactive

O=C(NCC(=O)N1CC[C@H](NC2CCC(O)(c3ccc(-c4ncccn4)cn3)CC2)C1)c1cccc(C(F)(F)F)c1 (some centres not stated)
Potency [1]: inactive | Potency [2]: inactive

COc1ccc2c(c1O)OC[C@H]1c3ccc(O)cc3O[C@@H]21
Potency [1]: inactive | Potency [2]: inactive

COc1cc(/C=C/C(=O)OC2CC(OC(C)=O)C(OC(C)=O)C3C2CCC2C(=O)OC(c4ccoc4)CC23C)ccc1O[C@@H]1O[C@H](CO)[C@@H](O)[C@H](O)[C@H]1O (some centres not stated)
Potency [1]: inactive | Potency [2]: inactive

CCC(C)C1NC(=O)C2CCCN2C(=O)C(C(C)C)NC(=O)c2ccccc2NC(=O)C(Cc2ccc(O)cc2)NC(=O)C(C)NC(=O)C(C(C)O)NC1=O (configuration not stated) (cyclo([2Abz]VPITAY); configuration not given here)
Potency [1]: inactive | Potency [2]: inactive

CC/C=C\C[C@H]1C(=O)C=C[C@@H]1CCCCCCCC(=O)O
Potency [1]: 35.5 µM (active) | Potency [2]: inactive

CC1(C)CC2C(O)C3=C(CC(C)(O)C2C1)C(=O)OC3O (configuration not stated)
Potency [1]: inactive | Potency [2]: inactive

COC(=O)C1(Cc2ccc(O)cc2)OC(=O)C(OC)=C1c1ccc(O)cc1 (configuration not stated)
Potency [1]: inactive | Potency [2]: inactive

C/C(=C\CCC(C)(O)c1ccc(C)cc1)C(=O)O (configuration not stated)
Potency [1]: inactive | Potency [2]: inactive

CC1=CC(=O)OC(C)(CC(C)(O)C(=O)O)C1 (configuration not stated)
Potency [1]: inactive | Potency [2]: inactive
